From PubChem BioAssay (EPA / NIEHS)
Records with an inconclusive call do not appear. Calls of active or inactive are those of the source. Rule for the calls: active = hit-call score of the fitted dose curve at least 0.9, where 1 is the maximum; inconclusive = response in the unintended direction; inactive = score below 0.9.

What follows are molecules tested against frog Thyroid hormone Receptor alpha (TRa), thra-a (gene 397942) (UniProt P15204) (assay: ATG_frTRa_XSP2: Attagene TRANS-FACTORIAL Multi-Species (XSP2) HepG2 Assay for frog Thyroid hormone Receptor alpha (TRa) (AID 2283839);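 for AC50: AC50 reflects induction of frog TRa-driven reporter mRNA above DMSO baseline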).
Sequence of frog Thyroid hormone Receptor alpha (TRa), thra-a (gene 397942) (P15204 whole entry, looked up): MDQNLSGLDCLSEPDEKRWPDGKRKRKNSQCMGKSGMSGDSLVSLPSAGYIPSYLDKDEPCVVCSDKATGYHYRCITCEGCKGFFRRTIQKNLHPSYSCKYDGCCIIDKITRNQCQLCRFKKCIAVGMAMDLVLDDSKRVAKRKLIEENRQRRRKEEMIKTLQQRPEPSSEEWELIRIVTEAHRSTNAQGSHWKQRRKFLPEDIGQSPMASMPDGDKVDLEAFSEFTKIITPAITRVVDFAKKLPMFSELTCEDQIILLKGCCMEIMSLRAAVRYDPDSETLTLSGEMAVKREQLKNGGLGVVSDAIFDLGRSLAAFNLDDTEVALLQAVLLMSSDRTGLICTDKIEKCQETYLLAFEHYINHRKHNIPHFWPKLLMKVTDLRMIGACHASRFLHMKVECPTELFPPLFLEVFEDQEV
Procedure: ATG_XSP2_multi-species_TRANS is a cell-based, multiplexed assay created by modifying the existing Attagene TRANS-FACTORIAL system to include a panel of nuclear receptors from some or all the following species: human (Homo sapiens), mouse (Mus musculus), frog (Xenopus laevis), zebrafish (Danio rerio), chicken (Gallus gallus), and turtle (Chrysemys picta). The ECOTOX-FACTORIAL format uses HepG2, a human liver cell line, with measurements taken at 24 hours after chemical dosing in a 24-well plate. Xsp2 included 3 nM 6-alpha-fluorotestosterone and 1.5 nM norgestrel to stimulate the androgen receptor.ATG_frTRa_XSP2 is one of 29 assay components measured or calculated from the ATG_XSP2_multi-species_TRANS assay. It is designed to make measurements of mRNA induction, a form of inducible reporter, as detected with fluorescence intensity signals by Reverse transcription polymerase chain reaction (RT-PCR) and Capillary electrophoresis technology.The assay endpoint ATG_frTRa_XSP2 was analyzed in the positive analysis fitting direction relative to DMSO as the negative control and baseline of activity. Using a type of inducible reporter, measures of mRNA for gain-of-signal activity can be used to understand the reporter gene at the transcription factor-level as they relate to the gene TR. Furthermore, this assay endpoint can be referred to as a primary readout, because this assay has produced multiple assay endpoints where this one serves a reporter gene function. To generalize the intended target to other relatable targets, this assay endpoint is annotated to the nuclear receptor intended target family, where the subfamily is non-steroidal.
Human liver HepG2 cells are transiently transfected with multiple reporter transcription units (MRTUs) in 6-well plates using FuGene 6 reagent (Roche; 3 ml FuGene/1 mg DNA). The MRTU constructs are regulated by a cis-regulating element (promoter). […] A major difference between the CIS and TRANS system is that in CIS activities of endogenous TFs are measured, whereas the TRANS assay evaluates changes in activities of exogenous, chimeric NR-Gal4 proteins. […] At the end of 24 hour incubation, total RNA was isolated using TriZol reagent (Invitrogen). The isolated RNA is then reverse-transcribed using oligo(dT) primer and Mo-MLV reverse transcriptase (Invitrogen) with DNAse I (Ambion) treatment for 30 min. The one-tenth of the produced cDNA was amplified by PCR using Taq DNA polymerase (Invitrogen) and two reporter sequence-specific primers. The PCR products were fluorescently labeled by primer extension with 6-arboxyfluorescein (6-FAM) 5'-labeled reporter sequence-specific primer (2 min at 95 C, 20 s at 68 C and 10 min at 72 C) and these products were digested with 5U of HpaI (New England Biolabs) for 2h at 37 C. The fragments were purified using Qiaquick PCR columns (Qiagen), analyzed on an ABI 3130xL genetic analyzer (Applied Biosystems) with peak positions identified by using a set of X-rhodamine (ROX)-labeled MapMarker1000 molecular weight standards (BioVentures). The raw capillary electrophoresis data was processed using Attagraph software (Attagene).
In the case of `CCCCNC(=O)OCC#CI`, the AC50 is reported as 100 µM (active).
For `C#CCOS(=O)OC1CCCCC1Oc1ccc(C(C)(C)C)cc1` (stereo not given), the outcome was “inactive”.
In the case of `CC(C)(C)c1ccc(CSc2cnn(C(C)(C)C)c(=O)c2Cl)cc1`, the AC50 is reported as 0.0151 µM (active).
With `C=CC1(C)OC(=O)N(c2cc(Cl)cc(Cl)c2)C1=O` (stereo not given) the outcome was “inactive”.
In the case of `CC(C)Oc1cc(-n2nc(C(C)(C)C)oc2=O)c(Cl)cc1Cl`, the outcome is reported as “inactive”.
For `COP(=S)(OC)Oc1nc(Cl)c(Cl)cc1Cl`, the outcome was “inactive”.
For `COC(=O)N(OC)c1ccccc1COc1ccn(-c2ccc(Cl)cc2)n1`, the outcome was “inactive”.
`CON(C)C(=O)Nc1ccc(Cl)c(Cl)c1` was tested, and the outcome was “inactive”.
In the case of `CCOP(=S)(OCC)SCn1c(=O)oc2cc(Cl)ccc21`, the outcome is reported as “inactive”.
`CCCCOC(=O)c1ccccc1C(=O)OCCCC` was tested, and the outcome was “inactive”.
